Values without a mark were called inactive. Results filed as inconclusive are left out. The source made the active and inactive calls. Unless noted, calls come from the whole dose curve; as a rule, active = well fitted curve in the direction sought with a large enough effect; inconclusive = small, poorly fitted or top-dose-only effect, or another doubt; inactive = no such curve, though single readings can be large; an effect the other way counts as inactive or inconclusive.

Muscarinic acetylcholine receptor M1 (Rattus norvegicus), sequence (P08482 whole entry, looked up): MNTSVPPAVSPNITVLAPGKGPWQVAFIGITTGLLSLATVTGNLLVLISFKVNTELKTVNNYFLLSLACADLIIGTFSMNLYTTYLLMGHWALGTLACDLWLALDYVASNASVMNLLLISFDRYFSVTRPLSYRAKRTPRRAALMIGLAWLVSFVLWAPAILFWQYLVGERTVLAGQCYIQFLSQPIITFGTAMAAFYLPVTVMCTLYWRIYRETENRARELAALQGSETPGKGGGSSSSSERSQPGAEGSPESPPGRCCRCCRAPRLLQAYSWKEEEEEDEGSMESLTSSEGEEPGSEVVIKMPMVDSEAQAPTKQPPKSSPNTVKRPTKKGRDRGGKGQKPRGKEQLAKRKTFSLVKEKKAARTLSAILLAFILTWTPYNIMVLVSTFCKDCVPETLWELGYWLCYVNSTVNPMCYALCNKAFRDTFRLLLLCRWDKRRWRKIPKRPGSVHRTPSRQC
Guanine nucleotide-binding protein G(i) subunit alpha-1 (Homo sapiens), sequence (P63096 whole entry, looked up): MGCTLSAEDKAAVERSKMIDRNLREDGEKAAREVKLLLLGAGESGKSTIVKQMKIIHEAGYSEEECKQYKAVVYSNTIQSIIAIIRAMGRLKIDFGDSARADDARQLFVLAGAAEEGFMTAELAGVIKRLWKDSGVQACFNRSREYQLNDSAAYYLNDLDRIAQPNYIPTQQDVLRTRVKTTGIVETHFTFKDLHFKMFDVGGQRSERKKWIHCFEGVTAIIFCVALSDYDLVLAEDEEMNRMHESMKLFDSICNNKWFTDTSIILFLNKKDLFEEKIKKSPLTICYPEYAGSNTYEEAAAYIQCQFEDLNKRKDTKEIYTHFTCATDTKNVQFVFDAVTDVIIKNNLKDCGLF
3',5'-cyclic-AMP phosphodiesterase 4B (Homo sapiens), sequence (Q07343 whole entry, looked up): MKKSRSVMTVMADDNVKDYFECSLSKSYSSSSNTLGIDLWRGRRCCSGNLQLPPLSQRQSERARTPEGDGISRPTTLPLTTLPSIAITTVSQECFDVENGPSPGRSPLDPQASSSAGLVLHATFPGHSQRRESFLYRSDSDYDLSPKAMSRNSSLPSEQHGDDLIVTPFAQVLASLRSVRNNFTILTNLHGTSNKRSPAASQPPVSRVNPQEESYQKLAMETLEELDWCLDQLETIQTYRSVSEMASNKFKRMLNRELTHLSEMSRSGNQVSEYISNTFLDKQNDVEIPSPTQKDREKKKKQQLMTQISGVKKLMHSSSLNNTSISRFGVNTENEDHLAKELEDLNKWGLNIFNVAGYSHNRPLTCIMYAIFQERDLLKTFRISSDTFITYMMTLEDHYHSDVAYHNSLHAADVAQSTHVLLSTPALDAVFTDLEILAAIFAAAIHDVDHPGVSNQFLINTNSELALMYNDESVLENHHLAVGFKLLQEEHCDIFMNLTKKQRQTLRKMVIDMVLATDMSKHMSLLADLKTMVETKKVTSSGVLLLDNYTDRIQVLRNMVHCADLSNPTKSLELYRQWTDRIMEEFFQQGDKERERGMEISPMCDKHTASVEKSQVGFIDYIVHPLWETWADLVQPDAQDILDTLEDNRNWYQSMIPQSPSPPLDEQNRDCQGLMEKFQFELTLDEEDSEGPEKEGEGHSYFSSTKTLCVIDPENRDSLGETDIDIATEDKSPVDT
Pyruvate kinase PKM (Homo sapiens), sequence (P14618 whole entry, looked up): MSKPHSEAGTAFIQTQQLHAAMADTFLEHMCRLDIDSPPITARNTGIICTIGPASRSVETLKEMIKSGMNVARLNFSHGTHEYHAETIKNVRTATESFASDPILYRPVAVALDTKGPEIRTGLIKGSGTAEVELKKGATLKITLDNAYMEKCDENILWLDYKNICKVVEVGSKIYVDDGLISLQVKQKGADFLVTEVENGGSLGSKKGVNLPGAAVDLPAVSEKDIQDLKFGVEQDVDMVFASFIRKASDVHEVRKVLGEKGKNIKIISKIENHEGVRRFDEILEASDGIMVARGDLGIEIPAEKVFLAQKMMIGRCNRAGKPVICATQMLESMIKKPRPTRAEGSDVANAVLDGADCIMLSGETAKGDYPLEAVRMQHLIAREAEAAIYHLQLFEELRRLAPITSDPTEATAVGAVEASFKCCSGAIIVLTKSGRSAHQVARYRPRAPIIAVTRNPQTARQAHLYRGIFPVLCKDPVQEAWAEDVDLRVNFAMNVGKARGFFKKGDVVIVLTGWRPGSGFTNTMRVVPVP
Pyruvate kinase (Leishmania mexicana), sequence (Q27686 2-499 E452W): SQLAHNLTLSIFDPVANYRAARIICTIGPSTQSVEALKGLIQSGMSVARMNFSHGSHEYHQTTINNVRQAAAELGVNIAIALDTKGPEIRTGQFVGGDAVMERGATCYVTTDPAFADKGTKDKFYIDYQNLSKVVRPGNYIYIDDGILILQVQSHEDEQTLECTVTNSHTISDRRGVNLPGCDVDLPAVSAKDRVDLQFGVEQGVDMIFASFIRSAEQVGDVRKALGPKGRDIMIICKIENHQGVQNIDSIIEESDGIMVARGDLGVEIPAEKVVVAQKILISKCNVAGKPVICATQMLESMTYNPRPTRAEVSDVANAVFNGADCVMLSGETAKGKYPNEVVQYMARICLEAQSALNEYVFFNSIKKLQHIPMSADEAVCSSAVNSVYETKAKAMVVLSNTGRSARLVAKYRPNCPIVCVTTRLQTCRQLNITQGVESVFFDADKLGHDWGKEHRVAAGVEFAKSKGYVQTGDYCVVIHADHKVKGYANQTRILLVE
Alpha-galactosidase A (Homo sapiens), sequence (P06280 whole entry, looked up): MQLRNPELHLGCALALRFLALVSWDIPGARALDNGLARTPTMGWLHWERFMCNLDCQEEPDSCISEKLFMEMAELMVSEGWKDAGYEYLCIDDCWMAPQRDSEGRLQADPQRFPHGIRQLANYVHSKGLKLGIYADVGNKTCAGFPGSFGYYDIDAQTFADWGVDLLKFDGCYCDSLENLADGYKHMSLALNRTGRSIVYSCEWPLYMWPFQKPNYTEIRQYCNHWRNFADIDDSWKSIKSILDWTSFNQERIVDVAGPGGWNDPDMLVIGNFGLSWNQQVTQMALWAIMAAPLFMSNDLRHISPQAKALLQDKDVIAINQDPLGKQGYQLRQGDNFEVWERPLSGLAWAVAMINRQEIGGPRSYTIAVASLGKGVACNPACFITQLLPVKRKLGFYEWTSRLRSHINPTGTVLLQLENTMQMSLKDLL

One experiment addresses 3',5'-cyclic-AMP phosphodiesterase 4B (Homo sapiens) (UniProt Q07343). The experiment is described as follows: qHTS Assay for Inhibitors of PDE-IV (AID 607; active = well fitted activation curve with a large enough effect in the main read-out, with a control signal flat, not every such curve was filed as active; note: % of control where 0% means no effect). As to conditions: HEK293 ACTOne CNG channel cells, membrane potential fluorescence; series mostly up to 22.9 µM; activation (PDE inhibition): at the top concentration. The procedure, abridged: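 ACTOne HEK293 cells carry a modified cAMP-gated CNG channel and express endogenous PDE4; plated 1000 cells/well, compounds up to 22.9 uM final. Membrane-potential dye fluorescence (ex 535/em 590) was read; parental cells received 10 uM forskolin + 100 uM RO 20-1724.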
In the case of `NCCC(=O)NCCc1cnc[nH]1`, the Potency entry is “inactive”.

With `O=C(Cc1ccc(Cl)c(Cl)c1)OCCN1CCCC1`, the “activation (PDE inhibition)” value is 17.9%.

On to `NCCNC(=O)c1ccc(Cl)cc1`, for which the “activation (PDE inhibition)” value was -3.95%.

Consider `NC(=NCCC[C@H](N)C(=O)O)NO`, for which the “activation (PDE inhibition)” value was -6.16%.

Consider `N=C(N)SCCc1cccc(CCSC(=N)N)c1`, for which the “activation (PDE inhibition)” value is 7.87%.

Another experiment has as its target Guanine nucleotide-binding protein G(i) subunit alpha-1 (Homo sapiens) (UniProt P63096). In words: qHTS Assay for Inhibitors of RGS12 GoLoco Motif Activity (Green Fluorophore) (AID 879).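 Note: 0% = labeled peptide with Gαi1 and full inhibition = labeled peptide alone without protein; negative values mean loss of peptide binding seen as reduced polarization.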 The following applies: Galphai1/FITC-RGS12 GoLoco peptide, fluorescence polarization; series mostly up to 57.1 µM; activity, negative = inhibition: at the top concentration. The essentials:
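Fluorescence polarization assay: 50 nM Gαi1 with 10 nM FITC-labeled RGS12 GoLoco peptide in 10 mM Tris pH 7.5, 150 mM NaCl, 0.1 mM GDP, 0.05% NP40, 10 min at room temperature with compound.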
Consider `NCCC(=O)NCCc1cnc[nH]1`, for which the “activity, negative = inhibition” value was -0.637%.

For `O=C(Cc1ccc(Cl)c(Cl)c1)OCCN1CCCC1`, the “activity, negative = inhibition” value is -17.6%.

On to `OC[C@H]1O[C@@H](n2cnc3c(NCCc4ccccc4)ncnc32)[C@H](O)[C@H]1O`, for which the “activity, negative = inhibition” value is -15.1%.

Turning to `NCCNC(=O)c1ccc(Cl)cc1`, the “activity, negative = inhibition” value is -7.82%.

On to `NC(=NCCC[C@H](N)C(=O)O)NO`, for which the “activity, negative = inhibition” value was -18.4%.

Regarding `N=C(N)SCCc1cccc(CCSC(=N)N)c1`, the “activity, negative = inhibition” value is -5.25%.

System in the next experiment: not listed separately
The experiment is described as follows: qHTS Assay for Identification of Small Molecule Antagonists for NFkB Signaling Pathway (AID 895; active = well fitted inhibition curve with a large enough effect in the signal ratio, with a control signal flat, not every such curve was filed as active; the % refers to the signal ratio; note: potency is the fitted concentration of half-maximal effect; for activity change, negative = inhibition: % is set by controls: 0 for no effect and ±100 for the full control effect). As to conditions: NFkB beta-lactamase reporter cells, FRET ratio 460/530, stimulated with 10 pM TNF alpha; series mostly up to 38.3 µM; activity change, negative = inhibition: at the top concentration. The essentials: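 NFkB-bla ME-180 cervical carcinoma cells with beta-lactamase reporter under NFkB response element; compounds added, then TNF alpha at 10 pM final (EC50), 5 h at 37 C. LiveBLAzer substrate 2 h, room temperature; emission 460/530 nm at 405 nm excitation.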
In the case of `NCCC(=O)NCCc1cnc[nH]1`, the “activity change, negative = inhibition” value was -12.4%.

As to `O=C(Cc1ccc(Cl)c(Cl)c1)OCCN1CCCC1`, the “activity change, negative = inhibition” value is -22.2%.

On to `NC(=NCCC[C@H](N)C(=O)O)NO`, for which the Potency is 398 nM (active).

As for `N=C(N)SCCc1cccc(CCSC(=N)N)c1`, the “activity change, negative = inhibition” value is 0.331%.

System in the next experiment: not listed separately
The experiment is described as follows: qHTS Assay for Identification of Small Molecule Agonists for Thrombopoietin (TPO) Signaling Pathway (AID 917). Note: % is set by controls: 0 for no effect and ±100 for the full control effect. The following applies: TPO signaling pathway reporter cells, agonist qHTS, stimulated with TPO at its EC50; series mostly up to 38.5 µM; activity, positive = activation: at the top concentration. The essentials: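 Reporter: GpIIb promoter–luciferase in murine Ba/F3 expressing human TPO receptor. Pre-starved of IL-3 overnight; compounds with 26 pM TPO, 24 hrs, 37 C/5% CO2; luminescence read.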
For the compound `NCCC(=O)NCCc1cnc[nH]1`, the “activity, positive = activation” value was -9.48%.

On to `O=C(Cc1ccc(Cl)c(Cl)c1)OCCN1CCCC1`, for which the “activity, positive = activation” value was -23.6%.

Turning to `NCCNC(=O)c1ccc(Cl)cc1`, the “activity, positive = activation” value was -18.6%.

Turning to `NC(=NCCC[C@H](N)C(=O)O)NO`, the “activity, positive = activation” value is -23.3%.

For `N=C(N)SCCc1cccc(CCSC(=N)N)c1`, the “activity, positive = activation” value is -27.7%.

Another experiment has as its target Muscarinic acetylcholine receptor M1 (Rattus norvegicus) (UniProt P08482). The experiment is described as follows: qHTS Assay for Antagonists of Acetylcholine Muscarinic M1 Receptor: Kinetic Measurement of Intracellular Calcium Response (AID 943).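 For activity change, negative = inhibition: Fluo-4 calcium signal as peak divided by basal fluorescence over 4 min.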 Note: nearly all actives have a fitted effect of over 75% in size. Note: potency is the fitted concentration of half-maximal effect. As to conditions: M1-expressing cells, kinetic intracellular calcium fluorescence; series mostly up to 35.3 µM; activity change, negative = inhibition: at the top concentration. The procedure, abridged:
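CHO cells stably expressing rat M1 were loaded with no-wash Fluo-4 dye for 1 h at 37C, pre-incubated 10 min with compound, then challenged with EC80 carbachol (100 nM final); kinetic calcium read 4 min, peak/basal ratio.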
Take `NCCC(=O)NCCc1cnc[nH]1`: the “activity change, negative = inhibition” value was -40.8%.

As to `O=C(Cc1ccc(Cl)c(Cl)c1)OCCN1CCCC1`, the Potency is 14.1 µM (active).

As for `OC[C@H]1O[C@@H](n2cnc3c(NCCc4ccccc4)ncnc32)[C@H](O)[C@H]1O`, the “activity change, negative = inhibition” value was -43.8%.

`N=C(N)SCCc1cccc(CCSC(=N)N)c1`: the Potency was 4.47 µM (active).

For another experiment the target is unchanged. The experiment is described as follows: qHTS Assay for Antagonists of Acetylcholine Muscarinic M1 Receptor: Measurement of IP-One Response (AID 944). Note: nearly all actives have a fitted effect of over 75% in size. As to conditions: CHO-M1 cells, IP-One HTRF, antagonist mode; series mostly up to 46.1 µM; activity change, negative = inhibition: at the top concentration. The essentials: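 CHO cells expressing rat M1 receptor, recovered overnight, were pre-incubated 10 min with compound, then stimulated 30 min with carbachol at EC80 (200 nM) in LiCl-containing buffer, pH 7.4. IP1 accumulation was read by HTRF (620/665 nm).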
Regarding `NCCC(=O)NCCc1cnc[nH]1`, the “activity change, negative = inhibition” value was -23.5%.

Turning to `OC[C@H]1O[C@@H](n2cnc3c(NCCc4ccccc4)ncnc32)[C@H](O)[C@H]1O`, the “activity change, negative = inhibition” value was -34.5%.

Take `NCCNC(=O)c1ccc(Cl)cc1`: the “activity change, negative = inhibition” value is -24.8%.

For the compound `NC(=NCCC[C@H](N)C(=O)O)NO`, the “activity change, negative = inhibition” value is -25.1%.

In a further experiment the target is Pyruvate kinase (Leishmania mexicana) (UniProt Q27686). In words: qHTS Validation Assay for Inhibitors of Leishmania Mexicana Pyruvate Kinase (AID 945).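 Note: 0% = DMSO only neutral control wells.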 The following applies: purified L. mexicana pyruvate kinase, enzyme activity, E451W mutant enzyme; series mostly up to 57.5 µM; activity change, negative = inhibition: at the top concentration. The essentials:
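LmPYK E451W 0.2 nM; 0.5 mM PEP, 0.1 mM ADP, 7 mM MgCl2, 50 mM KCl, imidazole pH 7.2, 0.01% Tween 20, 0.05% BSA; 1 h RT; PKLight luminescence; DMSO-normalized.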
As for `NCCC(=O)NCCc1cnc[nH]1`, the “activity change, negative = inhibition” value was -6.46%.

As to `O=C(Cc1ccc(Cl)c(Cl)c1)OCCN1CCCC1`, the “activity change, negative = inhibition” value is 18.6%.

As for `OC[C@H]1O[C@@H](n2cnc3c(NCCc4ccccc4)ncnc32)[C@H](O)[C@H]1O`, the “activity change, negative = inhibition” value was -10.8%.

With `NCCNC(=O)c1ccc(Cl)cc1`, the “activity change, negative = inhibition” value is 7.77%.

With `NC(=NCCC[C@H](N)C(=O)O)NO`, the “activity change, negative = inhibition” value is -7.11%.

Take `N=C(N)SCCc1cccc(CCSC(=N)N)c1`: the “activity change, negative = inhibition” value is -2.57%.

The target in a further experiment is Pyruvate kinase PKM (Homo sapiens) (UniProt P14618). The experiment is described as follows: qHTS Assay for Activators of Human Muscle Pyruvate Kinase (AID 954; active = well fitted curve in the direction sought with a large enough effect, not every such curve was filed as active;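 note: 0% = uninhibited enzyme and -100% = no enzyme or full thiadiazolimine inhibition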). The following applies: purified human muscle pyruvate kinase, luciferase-coupled luminescence, 1 h; series mostly up to 57.5 µM; activity change, negative = inhibition: at the top concentration. The procedure, abridged:
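Luminescence from a luciferase ATP-detection/stop reagent reported PKM2 activity. Reactions contained 0.1 nM purified human enzyme, 0.5 mM PEP, 0.1 mM ADP and 7 mM MgCl2 at pH 7.2, run 1 h at RT.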
For the compound `NCCC(=O)NCCc1cnc[nH]1`, the “activity change, negative = inhibition” value is -27%.

On to `O=C(Cc1ccc(Cl)c(Cl)c1)OCCN1CCCC1`, for which the “activity change, negative = inhibition” value is -18.5%.

`OC[C@H]1O[C@@H](n2cnc3c(NCCc4ccccc4)ncnc32)[C@H](O)[C@H]1O`: the “activity change, negative = inhibition” value is -22.2%.

As to `NCCNC(=O)c1ccc(Cl)cc1`, the “activity change, negative = inhibition” value was -14.8%.

On to `NC(=NCCC[C@H](N)C(=O)O)NO`, for which the “activity change, negative = inhibition” value is -24.4%.

In the case of `N=C(N)SCCc1cccc(CCSC(=N)N)c1`, the “activity change, negative = inhibition” value was -7.12%.

The next experiment addresses Alpha-galactosidase A (Homo sapiens) (UniProt P06280). In words: Counterscreen for Glucocerebrosidase Inhibitors: qHTS Assay for Human alpha-Galactosidase at pH 4.5 (AID 992). Note: 0% is about no effect. As to conditions: purified enzyme, fluorogenic substrate; series mostly up to 76.9 µM; activity change, negative = inhibition: at the top concentration. The essentials: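 Enzyme at 2 nM final was combined with compound (0.7 nM to 77 uM) and 80 uM 4-methylumbelliferyl alpha-D-galactopyranoside in 50 mM citric acid, 0.005% Tween-20, pH 4.5. After 20 min at room temperature, fluorescence was read (Ex 365/Em 440 nm); AC50 came from Hill fits.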
Turning to `NCCC(=O)NCCc1cnc[nH]1`, the “activity change, negative = inhibition” value was -0.787%.

(Values after PubChem BioAssay (NCATS).)
